According to PMC3795721, “Screening for Protein-DNA Interactions by Automatable DNA-Protein Interaction ELISA”:

The sequences below were run against AT4G31550 (Arabidopsis thaliana, UniProt Q9SV15 228-325) (assay: DPI-ELISA; DPI-ELISA, streptavidin 384-well plate, 1-2 pmol biotinylated dsDNA per well, crude native E. coli extract, anti-His detection; buffer as in Brand et al. [46],; high values mean tight binding). Conditions: tags: C-terminal His (pET-DEST42); label: 5' biotin on forward strand; dsDNA, one strand shown.
AT4G31550, sequence (Q9SV15 228-325): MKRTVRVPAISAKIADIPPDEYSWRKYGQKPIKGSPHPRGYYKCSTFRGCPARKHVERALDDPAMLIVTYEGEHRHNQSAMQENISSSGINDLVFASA

Row | Sequence | binding signal [absorbance]
1 | AAAAAAGGCCGTTGGACCTCGGTCTAAAAA | 0.66 ± 0.0707
2 | AAAAAATTCACTTTTACCTTTGTGTTAAAA | 0.555 ± 0.0919
3 | AAAAAAGTGCACGACCCATTTATATAAAAA | 0.5 ± 0.099
4 | AAAAAACTGGTGTATCTCCTCAATTAAAAA | 0.635 ± 0.0636
5 | AAAAAACGTGCGCGTGCATGTCATCGAAAA | 0.665 ± 0.0919
6 | AAAAAACTGACCGTCAGCGCCCACGCAAAA | 1.45 ± 0.424
7 | AAAAAATCACAATACCTTCTCGTCATAAAA | 0.58 ± 0.113
8 | AAAAAAAGTCTGCGGCTGCAGGGCGGAAAA | 1.91 ± 0.368
9 | AAAAAACTACCTCTACTCTAGCCTTAAAAA | 0.515 ± 0.0495
10 | AAAAAATTGCCGTCATAATTGTGGTAAAAA | 0.59 ± 0.0849
11 | AAAAAATGGTACTCAGAGTTATAGACAAAA | 0.66 ± 0.141
12 | AAAAAAATGATTTGCAGATCTCCGAGAAAA | 0.935 ± 0.488
13 | AAAAAAGGACGTCTTCGGTATGAGTGAAAA | 0.815 ± 0.163
14 | AAAAAAAGTTTGACCTTGGCGTTCGTAAAA | 3.5 ± 0.148
15 | AAAAAAGTGCGTTCACGCTTGTATCTAAAA | 0.69 ± 0.17
16 | AAAAAAGTCCCGCGCTAAGCTTTAAAAAAA | 0.615 ± 0.106
17 | AAAAAATTAATCCATGCTTATGTCTGAAAA | 0.71 ± 0.184
18 | AAAAAAAATCTTAGCTCTATCTCATCAAAA | 0.68 ± 0.113
19 | AAAAAAAGTTCCAGGTCCGATGCTCAAAAA | 0.805 ± 0.318

Row | Sequence | binding signal [absorbance]
20 | AAAAAATGGAAGGAGAGGGATGAAATAAAA | 0.57 ± 0.156
21 | AAAAAAGATCTAGGCCTTGGGACTCAAAAA | 0.415 ± 0.0636
22 | AAAAAATATGTTTTCGCTTTATTCTTAAAA | 0.52 ± 0.099
23 | AAAAAAGTCCGCCCTTAATTCATATTAAAA | 1.37 ± 0.269
24 | AAAAAATTGTGCCTCTGCCCTCGCCTAAAA | 0.62 ± 0.127
25 | AAAAAATGTCTAGACTCGGACATTCGAAAA | 0.54 ± 0.0566
26 | AAAAAAGTCGTTACACGTATGCGTGCAAAA | 1.5 ± 0.0566
27 | AAAAAATATATTTTCAGCTTTAATCTAAAA | 0.685 ± 0.106
28 | AAAAAATATCTGATCCAATTTAGGTCAAAA | 1.5 ± 0.0212
29 | AAAAAATCAAAACAACGATGCCGTTAAAAA | 0.73 ± 0.0849
30 | AAAAAAGGCCACGGTAACCCCTTTTGAAAA | 0.695 ± 0.12
31 | AAAAAATTTGCGCTTCATCCTGCCCCAAAA | 0.715 ± 0.106
32 | AAAAAAGCTAGTGCTGCCACCAACGTAAAA | 0.535 ± 0.12
33 | AAAAAAATGCGCCCTTTCTGACATAAAAAA | 0.615 ± 0.106
34 | AAAAAATTCGGGACTAGTAGTGGTGAAAAA | 0.605 ± 0.0778
35 | AAAAAACCAACTCTCTTTCGGACTATAAAA | 0.67 ± 0.156
36 | AAAAAAGCTCATGGCCCTGAGGATCTAAAA | 0.73 ± 0.113
37 | AAAAAAAGGTCATTGCTGCTGGTGTTAAAA | 0.735 ± 0.106
38 | AAAAAATATGGCACTCGCCGCACATCAAAA | 0.755 ± 0.191
